# Shown is part of a subset that was picked to be rich in hits.
# nsP2pro inh – Primary qHTS for inhibitors of NSP2Pro chikungunya virus (CHIKV). Potency, µM (titrated, usually from 24.9 µM), for inactives: at the top dose activity change, negative = inhibition, actives largely listed as inhibitors. AID 1964107, 2024. FRET peptide cleavage, nsP2pro, fluorescence 1 h. 1.1% of 31,000 active. Polyprotein P1234 (Chikungunya virus (strain S27-African prototype)), Q8JUX6; further: nearly all actives have a fitted effect of over 60% in size
# Target sequence (Q8JUX6 whole entry, looked up): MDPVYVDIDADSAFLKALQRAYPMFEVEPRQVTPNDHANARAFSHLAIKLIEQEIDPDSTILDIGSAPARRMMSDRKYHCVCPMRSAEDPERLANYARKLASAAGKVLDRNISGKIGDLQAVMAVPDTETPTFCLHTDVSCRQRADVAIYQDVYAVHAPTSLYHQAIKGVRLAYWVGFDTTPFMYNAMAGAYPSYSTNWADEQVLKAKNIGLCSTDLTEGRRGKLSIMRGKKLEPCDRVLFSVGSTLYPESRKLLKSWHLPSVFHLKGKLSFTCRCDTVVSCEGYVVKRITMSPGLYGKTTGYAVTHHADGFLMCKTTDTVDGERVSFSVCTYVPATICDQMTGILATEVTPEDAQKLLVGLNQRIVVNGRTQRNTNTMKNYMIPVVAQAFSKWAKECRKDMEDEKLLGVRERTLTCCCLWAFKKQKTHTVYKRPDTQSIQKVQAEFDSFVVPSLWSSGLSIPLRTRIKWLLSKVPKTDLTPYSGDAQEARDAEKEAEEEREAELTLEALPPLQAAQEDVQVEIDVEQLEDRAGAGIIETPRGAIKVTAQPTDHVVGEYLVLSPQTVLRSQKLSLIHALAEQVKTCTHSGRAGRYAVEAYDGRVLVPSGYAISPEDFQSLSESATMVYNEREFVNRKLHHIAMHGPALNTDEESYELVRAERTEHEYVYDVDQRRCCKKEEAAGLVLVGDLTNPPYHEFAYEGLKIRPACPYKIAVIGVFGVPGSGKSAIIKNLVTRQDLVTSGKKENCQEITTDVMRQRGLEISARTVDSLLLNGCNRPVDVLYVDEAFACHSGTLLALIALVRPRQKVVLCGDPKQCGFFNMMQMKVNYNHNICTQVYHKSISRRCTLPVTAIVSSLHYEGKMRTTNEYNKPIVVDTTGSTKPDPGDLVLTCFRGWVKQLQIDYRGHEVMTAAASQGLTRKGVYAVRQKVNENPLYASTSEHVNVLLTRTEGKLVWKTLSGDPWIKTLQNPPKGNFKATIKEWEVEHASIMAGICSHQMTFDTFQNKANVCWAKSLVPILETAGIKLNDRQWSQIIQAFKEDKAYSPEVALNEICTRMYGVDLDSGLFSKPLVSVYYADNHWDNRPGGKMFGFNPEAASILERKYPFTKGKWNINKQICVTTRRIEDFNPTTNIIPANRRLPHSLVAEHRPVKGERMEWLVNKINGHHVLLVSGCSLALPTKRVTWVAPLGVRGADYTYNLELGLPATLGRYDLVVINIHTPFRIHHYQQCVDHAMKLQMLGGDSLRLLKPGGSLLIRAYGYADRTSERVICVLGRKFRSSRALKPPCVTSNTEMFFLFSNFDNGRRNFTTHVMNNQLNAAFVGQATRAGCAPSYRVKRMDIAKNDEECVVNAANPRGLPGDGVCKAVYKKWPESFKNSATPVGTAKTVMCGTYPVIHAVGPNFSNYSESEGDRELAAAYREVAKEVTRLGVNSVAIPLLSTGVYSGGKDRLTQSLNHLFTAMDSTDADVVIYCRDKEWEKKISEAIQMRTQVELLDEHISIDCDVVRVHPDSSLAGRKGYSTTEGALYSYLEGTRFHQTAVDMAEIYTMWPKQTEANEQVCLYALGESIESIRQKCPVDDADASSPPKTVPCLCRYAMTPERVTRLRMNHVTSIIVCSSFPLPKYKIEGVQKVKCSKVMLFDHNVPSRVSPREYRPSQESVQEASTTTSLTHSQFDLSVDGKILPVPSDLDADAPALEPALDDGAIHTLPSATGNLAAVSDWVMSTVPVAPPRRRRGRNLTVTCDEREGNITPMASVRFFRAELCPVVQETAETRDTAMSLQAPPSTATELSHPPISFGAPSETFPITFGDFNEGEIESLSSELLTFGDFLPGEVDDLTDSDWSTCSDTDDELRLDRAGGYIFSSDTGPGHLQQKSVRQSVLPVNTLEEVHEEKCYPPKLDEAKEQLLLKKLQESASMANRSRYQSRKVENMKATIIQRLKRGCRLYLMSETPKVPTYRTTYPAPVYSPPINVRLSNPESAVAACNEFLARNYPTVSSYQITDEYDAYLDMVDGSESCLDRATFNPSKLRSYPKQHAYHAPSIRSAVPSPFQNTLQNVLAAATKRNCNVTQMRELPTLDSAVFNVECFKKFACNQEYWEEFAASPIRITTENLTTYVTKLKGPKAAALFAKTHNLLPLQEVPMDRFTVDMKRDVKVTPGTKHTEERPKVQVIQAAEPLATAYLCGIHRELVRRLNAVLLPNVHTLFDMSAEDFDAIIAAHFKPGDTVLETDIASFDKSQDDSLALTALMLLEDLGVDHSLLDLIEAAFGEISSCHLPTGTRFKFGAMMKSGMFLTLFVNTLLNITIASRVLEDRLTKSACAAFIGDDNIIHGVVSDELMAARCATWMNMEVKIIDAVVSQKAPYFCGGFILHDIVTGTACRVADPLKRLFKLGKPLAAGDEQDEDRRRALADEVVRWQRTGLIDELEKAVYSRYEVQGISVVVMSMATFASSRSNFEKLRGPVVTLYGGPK
#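 Recombinant nsP2pro (150 nM) was preincubated with compound 15 min at room temperature in 10 mM Tris-HCl pH 8.0, 0.01% Tween 20. Peptide 2 FRET substrate (2.5 uM) was then added and fluorescence read after 1 h. Seven-point series, up to 25 uM.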
# nsP2 cell sec – Secondary cell base assay for inhibitors of NSP2Pro Chikungunya virus (CHIKV) | shares compounds with nsP2pro inh | cell-based CHIKV nsP2 protease reporter assay | Potency, µM (doses to about 51.1 µM), inactives show at the top dose activity change, negative = inhibition, actives largely listed as inhibitors | 10% of 450 active | AID 1964100, 2024; further: nearly all actives have a fitted effect of over 70% in size
# CHIKV NSP2 FL – Selectivity profile for inhibitors of NSP2Pro chikungunya virus (CHIKV): Full length NSP2 enzyme counterscreen (CHIKV-NSP2) | shares compounds with nsP2pro inh | Full-length CHIKV NSP2 protease enzymatic counterscreen | Potency, µM (titrated, usually from 50.7 µM), inactives show at the highest dose activity change, negative = inhibition, most hits filed as inhibitors | 39% of 410 active | AID 1964101, 2024; further: nearly all actives have a fitted effect of over 65% in size
# Furin counterscr – Selectivity profile for inhibitors of NSP2Pro chikungunya virus (CHIKV): Human furin counterscreen; AID 1964102, 2024; Recombinant human furin enzymatic counterscreen, fluorogenic substrate; 6% of 410 active; Potency, µM (top dose mostly 50.6 µM), for inactives: at the top dose activity change, negative = inhibition, most hits filed as inhibitors; shares compounds with nsP2pro inh
# NS23 peptide cs – Selectivity profile for inhibitors of NSP2Pro chikungunya virus (CHIKV): Endogenous NS2/3 peptide Counterscreen | 34% of 410 active | Purified CHIKV nsP2 protease, endogenous NS2/3 peptide cleavage | AID 1964103, 2024 | Potency, µM (top dose mostly 51 µM), for inactives: at the top dose activity change, negative = inhibition, most hits filed as inhibitors | shares compounds with nsP2pro inh; further: nearly all actives have a fitted effect of over 55% in size
# Papain cs – Selectivity profile for inhibitors of NSP2Pro chikungunya virus (CHIKV): Papain Counterscreen; shares compounds with nsP2pro inh; purified papain protease activity, enzymatic inhibition; Potency, µM (top dose mostly 51 µM), without a hit: at the top dose activity change, negative = inhibition, usual class: inhibitors; 5% of 410 active
# nsP2pro confirm – Confirmatory qHTS for inhibitors of NSP2Pro chikungunya virus (CHIKV). Potency, µM (doses to about 25.5 µM), without a hit: top-dose activity change, negative = inhibition, usual class: inhibitors. shares compounds with nsP2pro inh. CHIKV nsP2 protease enzymatic activity, qHTS. 43% of 410 active; further: nearly all actives have a fitted effect of over 75% in size
# HCV NS3 4A cs – Selectivity profile for inhibitors of NSP2Pro chikungunya virus (CHIKV): NS34A-HCV Counterscreen. shares compounds with nsP2pro inh. HCV NS3/4A protease biochemical counterscreen. Potency, µM (series often up to 50.9 µM), usual class: inhibitors. 20% of 410 active. AID 1964106, 2024; further: nearly all actives have a fitted effect of over 55% in size
# Starred values were filed as active, the others as inactive; i = inactive; ? = inconclusive; . = not tested or not shown; ! = a repeat was not active; [ ] = remark or other dose. The call rests on the fitted dose curve. On the % scale 0 is the no-effect control and ±100 the full control effect; potency means the concentration at half of the fitted maximal effect.
SMILES,nsP2pro inh,others
Cc1ccc(-c2ccc(=O)n(CC(=O)N(C)C3CCCCCC3)n2)cc1,-2%,
CS(=O)(=O)c1ccccc1N1CCN(c2nc3c(c(=O)[nH]2)CSCC3)CC1,-21%,
CCOC(=O)c1c(NC(=O)CCCOc2ccc(C(C)(C)C)cc2)sc2c1CCCC2,-13%,
O=C(NC1CCCc2c1cnn2-c1ccc(F)cc1F)c1ccc(C(=O)c2ccccc2)cc1 (stereo not drawn),-3%,
Cc1cccc(-c2noc(CNC(=O)c3ccco3)n2)c1,-10%,
CCCCOc1ccc(C(=O)Nc2ccc3c(c2)CCCN3C(=O)c2cccs2)cc1,-17%,
COc1ccc(CNC(=O)[C@H]2CNC[C@H](C(=O)N3CCCC3)C2)c(F)c1F,-7%,
O=C(NC1CCCc2c1cnn2-c1ccc(F)cc1F)c1ccccn1 (stereo not drawn),7.9µM*!,nsP2 cell sec=9%;CHIKV NSP2 FL=-2%;Furin counterscr=-1%;NS23 peptide cs=15%;Papain cs=-5%;nsP2pro confirm=12%;HCV NS3 4A cs=i
O=C(O)c1ccc(S(=O)(=O)N(Cc2ccc(OC(F)(F)F)cc2)c2ncc(C(F)(F)F)cc2Cl)cc1,-16%,
CCN(CC)CCNc1ccc2ncn3c4ccc(O)cc4c(=O)c1c23,101%,
CCOC(=O)c1c(NC(=O)COc2ccccc2)sc(C(C)=O)c1C,20%,
CNC1CCN(C(Cc2cccc(-c3ccncc3)c2)C(=O)c2sc3c(F)ccc(F)c3c2Cl)CC1 (stereo not drawn),.,nsP2 cell sec=?;CHIKV NSP2 FL=?;Furin counterscr=-11%;NS23 peptide cs=-23%;Papain cs=-8%;nsP2pro confirm=34%;HCV NS3 4A cs=i
CCC(C(=O)N1CCC2(CC1)C(=O)N(CC(=O)NCC(C)C)CN2c1ccccc1)c1ccccc1 (stereo not drawn),i,
Cc1nn(-c2ccc(F)cc2)c(C)c1[C@@H]1C=C[C@@H](NC(=O)NC(C)C)C1,-8%[39.2 µM],
Cc1ccc(S(=O)(=O)c2ccc([N+](=O)[O-])cn2)cc1,0.35µM*,nsP2 cell sec=2.1µM*;CHIKV NSP2 FL=1.5µM*;Furin counterscr=12µM*;NS23 peptide cs=1.8µM*;Papain cs=-15%;nsP2pro confirm=0.56µM*;HCV NS3 4A cs=2.9µM*
O=C(/C=C/c1ccc(O)c(O)c1)O[C@@H](C(=O)O)[C@@H](OC(=O)/C=C/c1ccc(O)c(O)c1)C(=O)O,40%,
Cc1cc(C)nc(NC(=S)N2CCN(c3cc(C(F)(F)F)nc(C)n3)CC2)c1,3%,
CO/C1=C/C(C)=C\[C@@H](C)[C@@H](O)[C@@H](C)C/C(C)=C\C=C/[C@H](OC)[C@@H]([C@@H](C)[C@@H](O)[C@H](C)[C@@]2(O)C[C@@H](O)[C@H](C)[C@@H](C(C)C)O2)OC1=O,-9%[2.68 µM],
O=C(NCC(=O)N1CCCC1)Nc1ccc2ccccc2c1,?,nsP2 cell sec=-3%;CHIKV NSP2 FL=?;Furin counterscr=-5%;NS23 peptide cs=-25%;Papain cs=-1%;nsP2pro confirm=-14%;HCV NS3 4A cs=i
COC[C@H]1OC(=O)c2coc3c2[C@@]1(C)C1=C(C3=O)C2CCC(=O)[C@@]2(C)C[C@H]1OC(C)=O (stereo partly drawn),9.9µM*,nsP2 cell sec=-1%;CHIKV NSP2 FL=-11%;Furin counterscr=-6%;NS23 peptide cs=-17%;Papain cs=-7%;nsP2pro confirm=-25%;HCV NS3 4A cs=i
C=C1[C@@H](C)C2[C@H](Cc3ccccc3)NC(=O)[C@@]23C(/C=C/C[C@H](C)C[C@@](C)(O)/C=C/[C@@H]3OC(C)=O)[C@@H]1O (stereo partly drawn),-3%,
COc1ccnc(NC(=S)N2CCN(c3cccc(Cl)c3Cl)CC2)c1,-8%,
COc1ccc(-c2cc3n(n2)CCCN(C(=O)c2cc(CN4CCOCC4)on2)C3)cc1,16%,
O=C(Nc1cccc(Cc2ccccc2)c1)c1ccc(-c2cccc([N+](=O)[O-])c2)o1,5%,
CCN1CCC(N(Cc2ccc3c(c2)OCO3)C(=O)Nc2ccccc2OC)CC1,-7%,
SMILES,nsP2pro inh,others
Cc1ccccc1S(=O)(=O)Nc1cnccc1C(=O)Nc1nc(-c2ccccc2)cs1,i,
COc1cc(O)c(C(CC(=O)N2CC(C)CC(C)C2)c2ccc(O)cc2)c(OC)c1 (stereo not drawn),i,
CC(=O)OC[C@]12C[C@H](O)C(C)=C[C@H]1O[C@@H]1[C@H](O)[C@@H](O)[C@@]2(C)[C@]12CO2,-2%,
C/C(=C1\CCOC(=O)S1)N(C=O)Cc1cnc(C)nc1N,5%,
C=C(CO)C(=O)O[C@H]1C[C@@]23O[C@@H]2CC/C(=C/[C@H]2OC(=O)C(=C)[C@H]12)CO[C@H]3O,?,nsP2 cell sec=12%[33.5 µM];CHIKV NSP2 FL=?;Furin counterscr=-1%[33.5 µM];NS23 peptide cs=?;Papain cs=-7%[33.5 µM];nsP2pro confirm=-38%[16.7 µM];HCV NS3 4A cs=?
O=C1CCCC2=C1C(c1[nH]ncc1Cl)N=C(Nc1cccnc1)N2 (stereo not drawn),-3%,
COc1ccc(-c2noc(CC(=O)O)c2-c2ccc(OC)cc2)cc1,-4%,
CN1CCN(c2nnc(NC(=O)Nc3ccc(Cl)c(Cl)c3)s2)CC1,1%,
COC1=C2C[C@H](C)C[C@H](OC)[C@H](O)[C@@H](C)/C=C(/C)[C@H](OC(N)=O)[C@@H](OC)/C=C\C=C(\C)C(=O)NC(=CC1=O)C2=O,12µM*,
O=[N+]([O-])c1ccccc1-c1nc(NCc2ccc(-c3cccnc3)cc2)c2ccccc2n1,2%,
O=C(Cc1ccccn1)N1CCCC(C(=O)N2CCC(N3CCCC3=O)CC2)C1 (stereo not drawn),-8%,
C1CC(c2noc(C3CC3)n2)CN1 (stereo not drawn),18%,
Cc1ccc(-n2c(C)cc(-c3nnc4n3CCCCC4)c2C)cc1,?,nsP2 cell sec=21µM*;CHIKV NSP2 FL=?;Furin counterscr=-3%;NS23 peptide cs=?;Papain cs=-6%;nsP2pro confirm=?;HCV NS3 4A cs=?
CC1CCC2C(C(=O)O)=CC3CC(C)(C)CC132 (stereo not drawn),-3%,
Cn1nc(-c2cccc(F)c2)c(N2CCCCC2)c1NC(=O)Nc1ccccc1,-9%,
COc1ccccc1CC(=O)N1CCCc2ncc(C(=O)Nc3cccc(Cl)c3)cc21,i,
O=[N+]([O-])c1ccc(S(=O)(=O)c2ccc(Cl)cc2)nc1,0.32µM*,nsP2 cell sec=2.1µM*;CHIKV NSP2 FL=0.73µM*;Furin counterscr=16µM*;NS23 peptide cs=1.8µM*;Papain cs=-10%;nsP2pro confirm=0.45µM*;HCV NS3 4A cs=5.2µM*
C=C1C(=O)OC2/C=C(/C)C3=CC(=O)C(C)(CC(OC(=O)/C(C)=C/COC(C)=O)C12)O3 (stereo not drawn),-6%[10 µM],
